Assay in all cases: DAPPL (digital affinity profiling via proximity ligation, sequencing); 10 mM Tris-HCl pH 7.5, 50 mM NaCl, 1 mM DTT, 4% glycerol, room temperature, 30 min; GST-TFs on glutathione beads, 16-mer random dsDNA library, 0.1% formaldehyde crosslink after washing; high values mean tight binding
Assay [1] has as its target T1, FEV (Homo sapiens, UniProt Q99581 1-238).
T1 sequence: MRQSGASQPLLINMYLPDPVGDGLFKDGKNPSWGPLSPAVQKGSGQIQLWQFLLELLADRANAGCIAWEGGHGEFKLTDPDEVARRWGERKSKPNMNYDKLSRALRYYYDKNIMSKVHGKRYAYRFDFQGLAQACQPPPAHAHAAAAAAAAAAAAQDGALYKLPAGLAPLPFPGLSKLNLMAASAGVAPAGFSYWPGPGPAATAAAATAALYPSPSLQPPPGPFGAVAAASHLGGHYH
Conditions: protein: recombinant; tags: N-terminal GST; dsDNA, one strand shown. A digest of the protocol:
(§1)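 Binding signal is each hexamer's read frequency for a factor divided by its frequency in the tag-only sample. The factors were GST-fused human transcription factors from yeast, captured on glutathione beads, DNA-barcoded and pooled with that sample. Pools were incubated with 200 nmole of a random double-stranded 16-mer DNA library in Tris/NaCl/DTT/glycerol buffer at room temperature for 30 min, then washed, crosslinked with 0.1% formaldehyde, proximity-ligated with BsaI/T4 ligase (1 h, 37 °C), PCR-amplified and sequenced on an Illumina NextSeq500.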

For assay [2], the target named is ETV5 (Homo sapiens, UniProt P41161 1-510). Conditions: protein: recombinant; tags: N-terminal GST; dsDNA, one strand shown. The gist of the method: as §1
Assay [3] has as its target HSF1 (Homo sapiens, UniProt Q00613 1-529). Conditions: protein: recombinant; tags: N-terminal GST; chain copies: 3; dsDNA, one strand shown. The gist of the method:
as §1

Assay [4] has as its target T2, SPIC (Homo sapiens, UniProt Q8N5J4 1-248).
T2 sequence: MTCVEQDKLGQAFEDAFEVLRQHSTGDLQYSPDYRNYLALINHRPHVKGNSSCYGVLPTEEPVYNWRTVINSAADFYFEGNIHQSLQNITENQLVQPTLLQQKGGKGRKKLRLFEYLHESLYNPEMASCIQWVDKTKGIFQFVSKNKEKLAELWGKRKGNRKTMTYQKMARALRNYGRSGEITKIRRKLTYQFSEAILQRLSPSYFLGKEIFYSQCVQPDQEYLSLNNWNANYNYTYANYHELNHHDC
Conditions: protein: recombinant; tags: N-terminal GST; dsDNA, one strand shown. A digest of the protocol:
as §1

Assay [5] concerns the target ELF4 (Homo sapiens, UniProt Q99607 1-663). Conditions: protein: recombinant; tags: N-terminal GST; dsDNA, one strand shown. The gist of the method: as §1
Assay [6] has as its target T3, ELK4 (Homo sapiens, UniProt P28324-2 1-405).
T3 sequence: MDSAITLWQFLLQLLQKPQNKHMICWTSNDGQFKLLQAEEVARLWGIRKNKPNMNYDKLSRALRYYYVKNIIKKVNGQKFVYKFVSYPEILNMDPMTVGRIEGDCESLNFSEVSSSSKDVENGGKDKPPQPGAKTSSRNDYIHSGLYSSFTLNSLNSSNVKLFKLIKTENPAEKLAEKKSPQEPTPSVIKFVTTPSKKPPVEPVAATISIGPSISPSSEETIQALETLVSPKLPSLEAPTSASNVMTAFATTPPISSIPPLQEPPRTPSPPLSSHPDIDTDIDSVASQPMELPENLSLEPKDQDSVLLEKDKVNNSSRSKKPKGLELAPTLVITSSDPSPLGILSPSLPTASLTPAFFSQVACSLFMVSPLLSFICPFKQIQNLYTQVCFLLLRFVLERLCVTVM
Conditions: protein: recombinant; tags: N-terminal GST; dsDNA, one strand shown. A digest of the protocol: as §1

Assay [7] has as its target T4, ETV2 (Homo sapiens, UniProt O00321 1-342).
T4 sequence: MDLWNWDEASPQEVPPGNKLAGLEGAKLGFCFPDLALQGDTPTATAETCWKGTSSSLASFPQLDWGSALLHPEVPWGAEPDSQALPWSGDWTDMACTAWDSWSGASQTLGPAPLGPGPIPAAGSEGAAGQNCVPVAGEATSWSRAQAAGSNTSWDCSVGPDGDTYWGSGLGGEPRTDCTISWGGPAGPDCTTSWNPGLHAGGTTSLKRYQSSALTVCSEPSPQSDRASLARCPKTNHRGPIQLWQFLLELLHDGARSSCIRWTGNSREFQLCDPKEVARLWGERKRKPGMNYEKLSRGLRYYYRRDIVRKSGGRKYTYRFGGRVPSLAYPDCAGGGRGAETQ
Conditions: protein: recombinant; tags: N-terminal GST; dsDNA, one strand shown. The gist of the method: as §1

For assay [8], the target named is T5, ELF3 (Homo sapiens, UniProt P78545 1-371).
T5 sequence: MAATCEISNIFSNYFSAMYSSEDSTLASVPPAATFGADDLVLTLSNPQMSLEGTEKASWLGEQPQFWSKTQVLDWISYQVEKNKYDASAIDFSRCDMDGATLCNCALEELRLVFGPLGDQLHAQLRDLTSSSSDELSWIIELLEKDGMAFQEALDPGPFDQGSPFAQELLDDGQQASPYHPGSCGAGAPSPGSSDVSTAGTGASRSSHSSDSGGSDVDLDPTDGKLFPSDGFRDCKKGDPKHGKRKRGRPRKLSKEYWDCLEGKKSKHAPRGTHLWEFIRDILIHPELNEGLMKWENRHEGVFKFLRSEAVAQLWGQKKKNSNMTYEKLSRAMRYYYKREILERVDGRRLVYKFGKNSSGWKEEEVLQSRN
Conditions: protein: recombinant; tags: N-terminal GST; dsDNA, one strand shown. A digest of the protocol: as §1

For assay [9], the target named is CRX (Homo sapiens, UniProt O43186 1-299). Conditions: protein: recombinant; tags: N-terminal GST; dsDNA, one strand shown. The gist of the method: as §1
Assay [10] has as its target ETV1 (Homo sapiens, UniProt P50549 1-477). Conditions: protein: recombinant; tags: N-terminal GST; dsDNA, one strand shown. A digest of the protocol: as §1
Assay [11] addresses T6, ERF (Homo sapiens, UniProt P50548 1-548).
T6 sequence: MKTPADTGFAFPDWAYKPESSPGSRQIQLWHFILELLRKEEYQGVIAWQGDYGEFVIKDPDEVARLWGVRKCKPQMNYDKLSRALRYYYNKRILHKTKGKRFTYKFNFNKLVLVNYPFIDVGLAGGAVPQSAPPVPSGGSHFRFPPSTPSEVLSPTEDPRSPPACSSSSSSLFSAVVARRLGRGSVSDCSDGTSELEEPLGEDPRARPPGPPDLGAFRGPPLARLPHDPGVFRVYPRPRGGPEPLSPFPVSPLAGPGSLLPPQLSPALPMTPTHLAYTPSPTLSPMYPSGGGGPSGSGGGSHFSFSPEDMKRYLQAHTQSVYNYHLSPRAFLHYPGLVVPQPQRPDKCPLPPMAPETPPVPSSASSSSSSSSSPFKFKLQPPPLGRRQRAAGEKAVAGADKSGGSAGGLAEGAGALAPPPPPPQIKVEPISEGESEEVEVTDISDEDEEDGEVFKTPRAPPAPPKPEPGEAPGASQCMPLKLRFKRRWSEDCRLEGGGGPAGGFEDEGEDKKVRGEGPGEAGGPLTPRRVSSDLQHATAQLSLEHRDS
Conditions: protein: recombinant; tags: N-terminal GST; dsDNA, one strand shown. A digest of the protocol: as §1

Assay [12] has as its target T7, ETV3L (Homo sapiens, UniProt Q6ZN32 1-361).
T7 sequence: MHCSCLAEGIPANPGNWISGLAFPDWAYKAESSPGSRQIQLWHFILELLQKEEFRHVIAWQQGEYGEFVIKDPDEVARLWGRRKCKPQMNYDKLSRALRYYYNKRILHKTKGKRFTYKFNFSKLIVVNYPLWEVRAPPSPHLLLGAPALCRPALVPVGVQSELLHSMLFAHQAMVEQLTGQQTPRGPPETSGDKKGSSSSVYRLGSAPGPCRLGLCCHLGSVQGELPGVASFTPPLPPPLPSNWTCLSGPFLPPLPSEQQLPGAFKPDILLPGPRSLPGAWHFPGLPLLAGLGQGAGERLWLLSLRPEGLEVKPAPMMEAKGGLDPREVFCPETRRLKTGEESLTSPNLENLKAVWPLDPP
Conditions: protein: recombinant; tags: N-terminal GST; dsDNA, one strand shown. The gist of the method:
as §1

The target in assay [13] is T8, ETS2 (Homo sapiens, UniProt P15036 1-469).
T8 sequence: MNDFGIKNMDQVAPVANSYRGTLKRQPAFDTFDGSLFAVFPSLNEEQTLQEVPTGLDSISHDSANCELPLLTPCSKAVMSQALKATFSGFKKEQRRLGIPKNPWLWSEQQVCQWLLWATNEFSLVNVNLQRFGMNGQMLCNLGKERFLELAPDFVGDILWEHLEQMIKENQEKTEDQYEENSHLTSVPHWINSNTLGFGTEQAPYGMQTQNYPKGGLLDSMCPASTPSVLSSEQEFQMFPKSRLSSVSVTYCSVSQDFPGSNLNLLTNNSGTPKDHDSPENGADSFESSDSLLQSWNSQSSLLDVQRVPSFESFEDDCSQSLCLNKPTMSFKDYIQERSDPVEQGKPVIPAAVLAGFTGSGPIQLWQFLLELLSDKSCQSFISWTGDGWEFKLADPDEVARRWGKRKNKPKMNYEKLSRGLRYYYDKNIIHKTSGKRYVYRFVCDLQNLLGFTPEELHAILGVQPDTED
Conditions: protein: recombinant; tags: N-terminal GST; dsDNA, one strand shown. A digest of the protocol:
as §1

Assay [14] deals with T9, SPDEF (Homo sapiens, UniProt O95238 1-335).
T9 sequence: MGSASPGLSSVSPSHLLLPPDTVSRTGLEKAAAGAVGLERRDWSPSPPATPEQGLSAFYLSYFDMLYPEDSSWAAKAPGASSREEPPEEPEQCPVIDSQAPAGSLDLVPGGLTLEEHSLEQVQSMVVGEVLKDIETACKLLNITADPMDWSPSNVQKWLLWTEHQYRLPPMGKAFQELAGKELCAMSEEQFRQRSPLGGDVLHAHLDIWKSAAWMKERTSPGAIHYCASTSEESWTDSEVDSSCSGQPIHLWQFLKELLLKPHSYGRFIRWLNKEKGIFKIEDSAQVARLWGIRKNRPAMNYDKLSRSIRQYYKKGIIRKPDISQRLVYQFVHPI
Conditions: protein: recombinant; tags: N-terminal GST; dsDNA, one strand shown. A digest of the protocol:
as §1

Assay [15] concerns the target T10, ETV7 (Homo sapiens, UniProt Q9Y603 1-341).
T10 sequence: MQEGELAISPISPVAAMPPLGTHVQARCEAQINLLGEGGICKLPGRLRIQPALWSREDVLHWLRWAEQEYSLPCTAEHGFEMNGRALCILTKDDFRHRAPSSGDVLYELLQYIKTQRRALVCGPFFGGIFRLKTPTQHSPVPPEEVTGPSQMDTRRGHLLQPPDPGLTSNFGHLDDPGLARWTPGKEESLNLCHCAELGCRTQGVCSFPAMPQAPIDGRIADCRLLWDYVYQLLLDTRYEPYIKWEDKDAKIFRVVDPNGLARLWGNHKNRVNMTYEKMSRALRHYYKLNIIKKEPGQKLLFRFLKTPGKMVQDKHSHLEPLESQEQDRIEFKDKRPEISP
Conditions: protein: recombinant; tags: N-terminal GST; dsDNA, one strand shown. The gist of the method:
as §1

Assay [16] addresses T11, ELF5 (Homo sapiens, UniProt Q9UKW6-2 1-255).
T11 sequence: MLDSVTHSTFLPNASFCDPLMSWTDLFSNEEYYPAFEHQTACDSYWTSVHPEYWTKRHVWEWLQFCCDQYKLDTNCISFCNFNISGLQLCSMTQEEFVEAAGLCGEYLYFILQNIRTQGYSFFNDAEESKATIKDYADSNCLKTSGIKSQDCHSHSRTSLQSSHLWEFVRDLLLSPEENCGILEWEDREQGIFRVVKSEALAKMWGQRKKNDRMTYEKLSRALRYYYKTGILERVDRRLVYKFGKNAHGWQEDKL
Conditions: protein: recombinant; tags: N-terminal GST; dsDNA, one strand shown. The gist of the method: as §1

Assay [17] concerns the target T12, ETV3 (Homo sapiens, UniProt P41162-2 1-143).
T12 sequence: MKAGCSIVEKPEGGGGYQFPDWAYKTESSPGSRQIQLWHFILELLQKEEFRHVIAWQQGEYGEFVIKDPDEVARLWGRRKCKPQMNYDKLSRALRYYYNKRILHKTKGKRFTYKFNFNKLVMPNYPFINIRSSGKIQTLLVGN
Conditions: protein: recombinant; tags: N-terminal GST; dsDNA, one strand shown. A digest of the protocol:
as §1

The target in assay [18] is ETV6 (Homo sapiens, UniProt P41212 1-452). Conditions: protein: recombinant; tags: N-terminal GST; dsDNA, one strand shown. The gist of the method:
as §1

Chain of CRX (O43186 whole entry): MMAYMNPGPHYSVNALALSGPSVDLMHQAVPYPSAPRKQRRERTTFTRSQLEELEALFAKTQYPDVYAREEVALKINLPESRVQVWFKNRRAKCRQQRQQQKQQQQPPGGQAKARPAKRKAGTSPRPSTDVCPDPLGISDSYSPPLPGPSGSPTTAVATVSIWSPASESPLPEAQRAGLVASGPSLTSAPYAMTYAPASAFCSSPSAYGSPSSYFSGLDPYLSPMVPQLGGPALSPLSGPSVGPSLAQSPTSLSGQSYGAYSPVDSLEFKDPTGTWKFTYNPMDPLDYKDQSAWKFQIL
Chain of ETV6 (P41212 whole entry): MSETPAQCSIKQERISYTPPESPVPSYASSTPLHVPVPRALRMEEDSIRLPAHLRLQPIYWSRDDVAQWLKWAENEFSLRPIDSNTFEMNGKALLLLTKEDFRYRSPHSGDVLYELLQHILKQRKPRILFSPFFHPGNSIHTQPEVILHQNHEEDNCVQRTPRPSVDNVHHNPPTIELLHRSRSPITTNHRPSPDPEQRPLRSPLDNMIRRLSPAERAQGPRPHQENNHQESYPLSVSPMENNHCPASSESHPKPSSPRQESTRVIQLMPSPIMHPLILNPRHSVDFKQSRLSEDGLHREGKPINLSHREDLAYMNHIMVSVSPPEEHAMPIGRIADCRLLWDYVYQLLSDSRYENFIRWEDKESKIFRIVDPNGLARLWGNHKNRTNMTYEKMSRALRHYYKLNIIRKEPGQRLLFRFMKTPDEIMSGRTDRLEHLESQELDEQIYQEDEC
Chain of ETV1 (P50549 whole entry): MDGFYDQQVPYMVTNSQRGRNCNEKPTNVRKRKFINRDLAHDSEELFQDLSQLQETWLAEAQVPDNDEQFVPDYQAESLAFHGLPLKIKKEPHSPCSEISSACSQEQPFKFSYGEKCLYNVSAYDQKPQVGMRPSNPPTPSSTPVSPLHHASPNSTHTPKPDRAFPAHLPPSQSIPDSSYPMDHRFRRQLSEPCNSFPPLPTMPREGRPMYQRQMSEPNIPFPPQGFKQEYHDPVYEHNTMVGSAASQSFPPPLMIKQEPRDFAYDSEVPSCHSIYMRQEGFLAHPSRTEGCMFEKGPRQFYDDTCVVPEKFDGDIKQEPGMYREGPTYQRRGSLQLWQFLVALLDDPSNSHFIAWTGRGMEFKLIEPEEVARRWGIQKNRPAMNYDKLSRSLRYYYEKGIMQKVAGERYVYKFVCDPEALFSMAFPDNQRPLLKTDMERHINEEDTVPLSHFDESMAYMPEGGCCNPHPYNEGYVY
Chain of ETV5 (P41161 whole entry): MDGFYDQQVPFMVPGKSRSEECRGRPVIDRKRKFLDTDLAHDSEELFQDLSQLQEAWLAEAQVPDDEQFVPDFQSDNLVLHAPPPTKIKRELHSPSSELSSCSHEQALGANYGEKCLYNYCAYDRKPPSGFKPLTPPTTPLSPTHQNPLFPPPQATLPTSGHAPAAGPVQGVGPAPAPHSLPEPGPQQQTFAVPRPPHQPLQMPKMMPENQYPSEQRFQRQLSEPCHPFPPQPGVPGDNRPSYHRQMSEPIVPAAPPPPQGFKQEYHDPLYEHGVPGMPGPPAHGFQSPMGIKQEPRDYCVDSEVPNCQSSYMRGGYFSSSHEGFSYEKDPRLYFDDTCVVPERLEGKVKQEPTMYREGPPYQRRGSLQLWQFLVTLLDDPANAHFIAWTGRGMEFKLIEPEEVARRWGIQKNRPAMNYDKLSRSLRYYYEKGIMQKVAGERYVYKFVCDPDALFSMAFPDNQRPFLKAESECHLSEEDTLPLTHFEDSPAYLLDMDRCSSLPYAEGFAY
Chain of HSF1 (Q00613 whole entry): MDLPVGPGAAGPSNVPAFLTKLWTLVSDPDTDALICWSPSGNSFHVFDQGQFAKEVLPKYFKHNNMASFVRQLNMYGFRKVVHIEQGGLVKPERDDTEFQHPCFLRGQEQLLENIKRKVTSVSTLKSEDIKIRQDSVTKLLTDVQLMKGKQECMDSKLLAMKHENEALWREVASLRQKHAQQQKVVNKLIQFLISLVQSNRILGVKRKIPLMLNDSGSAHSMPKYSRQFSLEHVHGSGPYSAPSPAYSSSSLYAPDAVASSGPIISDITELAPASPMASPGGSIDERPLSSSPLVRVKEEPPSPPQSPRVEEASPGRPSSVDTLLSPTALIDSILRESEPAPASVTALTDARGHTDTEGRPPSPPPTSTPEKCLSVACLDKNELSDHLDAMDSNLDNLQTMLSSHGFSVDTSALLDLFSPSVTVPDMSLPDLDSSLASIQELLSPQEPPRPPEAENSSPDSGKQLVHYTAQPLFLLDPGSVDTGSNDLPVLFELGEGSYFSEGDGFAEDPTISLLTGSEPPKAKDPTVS
Chain of ELF4 (Q99607 whole entry): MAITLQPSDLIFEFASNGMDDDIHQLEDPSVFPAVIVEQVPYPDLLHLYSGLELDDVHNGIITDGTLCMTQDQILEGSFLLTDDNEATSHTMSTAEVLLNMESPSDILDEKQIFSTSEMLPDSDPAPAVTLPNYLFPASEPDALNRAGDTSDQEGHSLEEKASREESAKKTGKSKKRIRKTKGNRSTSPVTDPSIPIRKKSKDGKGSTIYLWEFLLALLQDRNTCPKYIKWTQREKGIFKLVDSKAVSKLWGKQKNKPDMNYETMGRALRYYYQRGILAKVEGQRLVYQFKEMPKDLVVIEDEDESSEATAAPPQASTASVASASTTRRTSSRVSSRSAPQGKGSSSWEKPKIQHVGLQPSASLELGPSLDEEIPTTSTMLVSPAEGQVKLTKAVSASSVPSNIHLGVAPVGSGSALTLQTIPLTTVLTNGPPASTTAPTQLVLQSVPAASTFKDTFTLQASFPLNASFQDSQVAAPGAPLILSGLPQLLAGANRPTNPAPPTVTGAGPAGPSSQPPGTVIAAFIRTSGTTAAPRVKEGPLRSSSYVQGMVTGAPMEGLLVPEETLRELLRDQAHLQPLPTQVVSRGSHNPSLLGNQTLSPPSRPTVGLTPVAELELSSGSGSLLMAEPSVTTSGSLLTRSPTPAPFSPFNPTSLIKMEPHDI

In the case of CTAATT, the binding signal was 1.35 fold enrichment (6-mer frequency, TF over GST control) in assay [1]; 1.28 fold enrichment (6-mer frequency, TF over GST control) in assay [2]; 1.47 fold enrichment (6-mer frequency, TF over GST control) in assay [3]; 1.46 fold enrichment (6-mer frequency, TF over GST control) in assay [4]; 1.38 fold enrichment (6-mer frequency, TF over GST control) in [5]; 1.27 fold enrichment (6-mer frequency, TF over GST control) in assay [6]. In addition, the binding signal was 1.57 fold enrichment (6-mer frequency, TF over GST control) in assay [7]; 1.48 fold enrichment (6-mer frequency, TF over GST control) in [8]; 2.09 fold enrichment (6-mer frequency, TF over GST control) in [9]; 1.26 fold enrichment (6-mer frequency, TF over GST control) in assay [10]; 1.27 fold enrichment (6-mer frequency, TF over GST control) in [11]; 1.23 fold enrichment (6-mer frequency, TF over GST control) in [12]. Besides, the binding signal in assay [13] was 1.37 fold enrichment (6-mer frequency, TF over GST control); in assay [14], 1.17 fold enrichment (6-mer frequency, TF over GST control); in assay [15] it was 1.23 fold enrichment (6-mer frequency, TF over GST control); in [16] it was 1.22 fold enrichment (6-mer frequency, TF over GST control); in [17], 1.19 fold enrichment (6-mer frequency, TF over GST control); in assay [18], 1.33 fold enrichment (6-mer frequency, TF over GST control).
